The results in this text go back to PubChem BioAssay (NCI).

The panel holds about 79,000 compounds, 15% with a hit somewhere; the sample as a whole holds those more often. Values without a mark were called inactive. The source made the active and inactive calls. Rule as the data show it: active = growth inhibition above about 70%; inactive = the rest.

Assay [1] can be described thus: NCI Yeast Anticancer Drug Screen. Data for the rad50 strain (AID 155).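 Also: 0% = growth of vehicle-only cultures of the same strain.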 The following applies: S. cerevisiae rad50 strain growth inhibition; at 50.0 µM; stronger effect = higher value. The procedure, abridged: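 Relative growth inhibition (compound vs vehicle) was measured in yeast with a defined repair-gene alteration.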
Assay [2] is described as follows: NCI Yeast Anticancer Drug Screen. Data for the mec2-1 strain (AID 157). The following applies: S. cerevisiae mec2-1 strain, at 50.0 µM, stronger effect = higher value. The essentials: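 Readout is yeast growth inhibition, normalised to vehicle-treated controls, in the mec2-1 strain exposed to compound.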
Assay [3] is described as follows: NCI Yeast Anticancer Drug Screen. Data for the sgs1 mgt1 strain (AID 161).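 Also: 0% = growth of cultures given vehicle only.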 The following applies: S. cerevisiae sgs1 mgt1 strain, at 50.0 µM, stronger effect = higher value. The essentials:
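Compounds are added to genetically altered yeast, and growth is compared with cultures given vehicle alone to give percent inhibition.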

Assay [4] in a line: NCI Yeast Anticancer Drug Screen. Data for the cln2 rad14 strain (AID 165).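 Also: 0% = growth equal to vehicle treated cultures.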 The following applies: S. cerevisiae cln2 rad14 strain, at 50.0 µM, stronger effect = higher value. The essentials: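 Relative to vehicle controls, growth inhibition of compound-treated cln2 rad14 yeast was recorded.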
Assay [5] is described as follows: NCI Yeast Anticancer Drug Screen. Data for the bub3 strain (AID 167). The following applies: S. cerevisiae bub3 mutant strain, at 50.0 µM, stronger effect = higher value. The procedure, abridged:
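Screening used yeast with an engineered genetic alteration affecting cell cycle control. Compound-exposed cultures were compared with vehicle cultures, and reduced growth was taken as inhibition.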

The nature of assay [6]: NCI Yeast Anticancer Drug Screen. Data for the mlh1 rad18 strain (AID 175). The following applies: S. cerevisiae mlh1 rad18 strain growth inhibition; at 50.0 µM; stronger effect = higher value. The procedure, abridged: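 Test agents were incubated with a yeast strain of defined genotype (DNA damage repair defect). Inhibition of growth was derived by comparison with vehicle-exposed cultures.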

As to `CC(Br)[N+](=O)[O-]` (stereo unspecified), the growth inhibition in assay [1] is 28.8%; in assay [2], 4.9%; in assay [3], 5.4%; in assay [4], 13.8%; in assay [5] it was -8.7%; in assay [6], 5.35%.

Consider `O=C(Cc1ccc2c(c1)OCO2)c1cn(C(=O)Cc2ccc3c(c2)OCO3)c2ccccc12`, for which the growth inhibition in assay [1] is 18.7%; in assay [2] it was 5.9%; in assay [3], 5.4%; in assay [4] it was 14.8%; in assay [5], 0.35%; in assay [6] it was 26.4%.

As for `CC[N+](CC)(CC)CC#CC[N+](CC)(CC)CC`, the growth inhibition in assay [1] was 5.65%; in assay [2] it was 5%; in assay [3], 14.3%; in assay [4] it was 1.45%; in assay [5] it was 12.8%; in assay [6], 6.1%.

On to `COc1cc(/C=N/NC(=O)CN(C)C)cc(OC)c1N(CCCl)CCCl`, for which the growth inhibition was 8.85% in assay [1]; 10.4% in assay [2]; -15.7% in assay [3]; 17.9% in assay [4]; -2.25% in assay [5]; 5.2% in assay [6].

Take `CCCCCCCC(=O)O.[Ni]`: the growth inhibition in assay [1] was -15.1%; in assay [2] it was -0.6%; in assay [3], -2.3%; in assay [4], 8.45%; in assay [5] it was -18.4%; in assay [6] it was -18.5%.

As to `CC(/C=C/C1OC(=O)C=CC1C)=C\C(C)C/C=C/C(C)=C/C(CO)C(=O)C(C)C(O)C(C)C/C(C)=C/C(=O)O` (stereo unspecified), the growth inhibition was 73.1% (active) in assay [1]; 62.2% in assay [2]; 81.9% (active) in assay [3]; 62.6% in assay [4]; 77.6% (active) in assay [5]; 87.4% (active) in assay [6].

As to `C[n+]1ccccc1-c1ccc[n+](CCCCC[n+]2cccc(-c3cccc[n+]3C)c2)c1`, the growth inhibition is 4.45% in assay [1]; -8.6% in assay [2]; -5.5% in assay [3]; -22.4% in assay [4]; -1.5% in assay [5]; 8.15% in assay [6].

With `Cc1ccc([NH-])cc1.Cc1ccc([NH-])cc1.[Cl][Pt+2][Cl]`, the growth inhibition in assay [1] was -31.7%; in assay [2] it was -6.8%; in assay [3], 3.95%; in assay [4], -61.7%; in assay [5] it was 3.55%; in assay [6] it was -11.3%.

`COP(=O)(OC)C(O)C(Br)(Br)Br` (stereo unspecified): the growth inhibition in assay [1] was 28.6%; in assay [2], 23.1%; in assay [3], 45.2%; in assay [4] it was 34.8%; in assay [5], 11.7%; in assay [6], 23.8%.

In the case of `CCCCCCP(=O)(CCCCCC)CCCCCC` (tested in a mixture with another compound), the growth inhibition in assay [1] is 77.3% (active); in assay [2] it was 83.6% (active); in assay [3] it was 87.5% (active); in assay [4], 78.6% (active); in assay [5] it was 62%; in assay [6], 84.2% (active).

As for `[O-][Cl+3]([O-])([O-])[O-].[O]=[Ru]=[O].c1ccc(-c2ccccn2)nc1.c1ccc(-c2ccccn2)nc1`, the growth inhibition in assay [1] is 21.9%; in assay [2], 20.9%; in assay [3], 22.4%; in assay [4], 14.2%; in assay [5], 13.7%; in assay [6], 27.4%.

Consider `O=P(Oc1ccccc1)(Oc1ccccc1)C(O)c1ccccc1` (stereo unspecified), for which the growth inhibition in assay [1] is 11.2%; in assay [2], 3.55%; in assay [3], 16.8%; in assay [4], 0.65%; in assay [5], -8.4%; in assay [6] it was -2%.

On to `C=CCC1(C(=C)C)C(=O)NC(=O)NC1=O`, for which the growth inhibition in assay [1] is 6.05%; in assay [2], 6.05%; in assay [3] it was 1.4%; in assay [4], 2.75%; in assay [5], -13.8%; in assay [6], -11.3%.

`O=C1c2ccccc2C2(O)C3C=CCCN3CN12` (stereo unspecified): the growth inhibition is 2.65% in assay [1]; 9.1% in assay [2]; -1.25% in assay [3]; 4.15% in assay [4]; -4.05% in assay [5]; -6.75% in assay [6].

With `[C-]#[O+].[Cl][Ru]([Cl])([Cl])([Cl])[Cl]`, the growth inhibition was -7.05% in assay [1]; -8.95% in assay [2]; 35% in assay [3]; -6.75% in assay [4]; 11.3% in assay [5]; 1.9% in assay [6].

As for `CCOC(=O)C[S][Sn]([Cl])([Cl])[S]CC(=O)OCC`, the growth inhibition in assay [1] is 0.6%; in assay [2], -1.15%; in assay [3], -3.65%; in assay [4] it was -32%; in assay [5], -5.2%; in assay [6] it was -18.1%.

For `ClCCN(CCCl)c1ccc(/C=N/c2nc(-c3ccccc3)cs2)cc1`, the growth inhibition in assay [1] is 45.6%; in assay [2], 27.9%; in assay [3] it was 65.4%; in assay [4], 47.4%; in assay [5], -1.75%; in assay [6], 60.9%.

Regarding `CCCCOP(=S)(N1CCCCC1)N1CCCCC1`, the growth inhibition in assay [1] is -8.15%; in assay [2], 3.5%; in assay [3], 5.75%; in assay [4], 8.3%; in assay [5] it was 2.6%; in assay [6] it was 0.95%.

Consider `Clc1ccc(-c2csc3cccc[n+]23)cc1`, for which the growth inhibition in assay [1] is 7.5%; in assay [2] it was 4.35%; in assay [3], 19.4%; in assay [4], 24.1%; in assay [5], 22.8%; in assay [6], 19.3%.

`CCOP(=O)(OCC)/C(C#N)=C/c1cnc(C)[nH]1`: the growth inhibition is -52.4% in assay [1]; 24% in assay [2]; -36% in assay [3]; 26.4% in assay [4]; 16.1% in assay [5]; -5.55% in assay [6].

With `CC1(C)C(=O)N(O)C(C)(C)N1N=O`, the growth inhibition is 1.95% in assay [1]; 13.4% in assay [2]; 18.1% in assay [3]; 28.4% in assay [4]; 15.4% in assay [5]; 19.6% in assay [6].
